Active and inactive are the calls of the source. No rule for the calls is given here.

For the experiment, the target named is Pantothenate synthetase (Mycobacterium tuberculosis (strain ATCC 25618 / H37Rv)) (UniProt P9WIL5). Nature of the experiment: Coupled enzyme confirmation of inhibitors against recombinant Mtb PanC (AID 375).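 Also: 0% = full reaction with vehicle and 100% = no enzyme background.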 Particulars: coupled enzyme assay; at 10 µM, active compounds read high.
Pantothenate synthetase (Mycobacterium tuberculosis (strain ATCC 25618 / H37Rv)), sequence (P9WIL5 whole entry, looked up): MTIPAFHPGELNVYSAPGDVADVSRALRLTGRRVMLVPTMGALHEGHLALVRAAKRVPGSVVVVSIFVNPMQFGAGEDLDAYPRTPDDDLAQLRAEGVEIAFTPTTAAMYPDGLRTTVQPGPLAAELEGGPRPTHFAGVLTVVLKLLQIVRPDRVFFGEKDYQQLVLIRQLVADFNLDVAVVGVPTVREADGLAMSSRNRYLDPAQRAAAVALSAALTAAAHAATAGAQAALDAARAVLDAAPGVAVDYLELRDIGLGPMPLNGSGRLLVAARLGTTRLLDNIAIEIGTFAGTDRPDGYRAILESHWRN
With `CC(O)CN1C(=O)C(CC(=O)Nc2ccc(Cl)cc2)SC1=Nc1ccccc1` (centres undefined), the inhibition was 0% (inactive). For `O=S1(=O)CC(N2CCOCC2)c2ccccc21` (centres undefined) the value was 0% (inactive); for `O=C(O)c1cc2cc(F)ccc2[nH]1`, 2% (inactive); for `O=S(=O)(c1cccs1)N1CCN(C/C=C/c2ccccc2)CC1`, 0% (inactive). On to `CC1(C)Cc2c(C#N)c(SCCC#N)nc(N3CCOCC3)c2CS1`, for which the inhibition is 0% (inactive).

For `CC1CCCCC1NC(=O)Cn1nnc(-c2ccc(Cl)cc2)n1` (centres undefined), the inhibition was 1% (inactive). For the molecule `COc1cccc(NC(=O)C2CCCN(S(=O)(=O)c3cccc4cccnc34)C2)c1` (centres undefined), the inhibition was 0% (inactive). For `CCOc1ccccc1NC(=O)N1C2CCCC1CC(NC(=O)C1CC1)C2` (centres undefined) the value was 6% (inactive).

In the case of `Cc1ccc(O)c(-c2cc(C(=O)Nc3ccc(S(=O)(=O)N4CC(C)OC(C)C4)cc3)[nH]n2)c1` (centres undefined), the inhibition was 5% (inactive).

Turning to `COc1ccc(Cl)cc1Nc1nc(NCCO)nc(N2CCCC2)n1`, the inhibition was 9% (inactive). The value for `COc1ccc(Cc2nc3ccc(S(N)(=O)=O)cc3[nH]2)cc1OC` was 0% (inactive).

On to `COCCN(CCOC)Cc1c(C)[nH]c2ccccc2c1=O`, for which the inhibition was 0% (inactive). The value for `COc1ccc(CNC(=O)c2ccc(CN3CCOCC3)cc2)cc1` was 8% (inactive); that for `Cc1cc(NC(=O)CCCN2C(=O)c3cccnc3C2=O)no1` was 0% (inactive); that for `CCOC(=O)N1CCN(C(=O)c2ccc(N3C(=O)CCC3=O)cc2)CC1` was 0% (inactive). On to `CC(C)CCN1CC(C(=O)NCc2ccccc2)CC1=O` (centres undefined), for which the inhibition was 0% (inactive). The value for `CCC(=O)N1CCN(CCN=CC2=C(O)CC(C)(C)CC2=O)CC1` was 0% (inactive); that for `CCOC(=O)c1ccc(NC(=O)CCc2nc(-c3ccc(C)cc3)no2)cc1` was 0% (inactive).

For the molecule `O=C(CSc1nc(N2CCCCC2)nc(N2CCCCC2)n1)Nc1nccs1`, the inhibition is 0% (inactive).

With `CCC(C(=O)Nc1ncccn1)(C(F)(F)F)C(F)(F)F`, the inhibition was 0% (inactive). The value for `COc1ccc(-c2noc(COc3ccc(Cl)c(C)c3)n2)cc1` was 0% (inactive); that for `Cc1ccn2cc(CCNC(=O)CC(C)(C)C)nc2c1` was 0% (inactive). The value for `COc1cc(SC)ccc1C(=O)Nc1ccccc1C#N` was 0% (inactive); that for `O=C(CSc1nnc(-c2ccccc2Cl)n1Cc1ccco1)Nc1ccc2c(c1)OCCO2` was 2% (inactive). For `COc1ccc(Cn2nnnc2C(c2ccccc2OC)N2CCC(C(N)=O)CC2)cc1` (centres undefined) the value was 0% (inactive). As to `O=C(CN1C(=O)c2cccc3cccc1c23)N1CCN(c2ccccc2)CC1`, the inhibition is 0% (inactive). Take `Cc1cccc(OCCCC(=O)O)c1`: the inhibition was 3% (inactive).

Consider `Cc1c(C(=O)Nc2ccncc2)oc2c1C(=O)CC(C)(C)C2`, for which the inhibition was 5% (inactive). Turning to `O=C(Nc1ccc2c(c1)OCCO2)c1ccco1`, the inhibition is 5% (inactive).

Take `COc1cc(C(=O)NCCc2ccc3c(c2)OCCO3)ccc1OCC(=O)N1CCOCC1`: the inhibition was 2% (inactive). The value for `Cc1c(NC2=NC3(CCCCC3)Cc3ccccc32)c(=O)n(-c2ccccc2)n1C` was 2% (inactive); that for `O=C(Nc1ccc(N2CCCC2)cc1)c1cccc(F)c1` was 4% (inactive). As to `O=S(NCc1ccco1)C12CC3CC(CC(C3)C1)C2` (centres undefined), the inhibition was 0% (inactive). The value for `O=C(c1ccc2snnc2c1)N1CCOCC1` was 3% (inactive); that for `CCOC(=O)c1ccc2nc(NC(NC(C)=O)(C(=O)OC)C(F)(F)F)sc2c1` (centres undefined) was 2% (inactive); that for `COc1cc(NS(=O)(=O)N2CCCC2)cc(OC)c1OC` was 0% (inactive). Take `CCCC(=O)N=C1SC2CS(=O)(=O)CC2N1c1ccc(CC)cc1` (centres undefined): the inhibition was 0% (inactive).

Turning to `CCOc1ccc(C2/C(=C(/O)c3ccccc3)C(=O)C(=O)N2CCCN(C)C)cc1OC` (centres undefined), the inhibition was 0% (inactive). For the molecule `Cc1ccc2cc(CN(Cc3ccc(F)cc3)Cc3nnnn3C3CCCC3)c(=O)[nH]c2c1`, the inhibition is 6% (inactive).

For the origin of these results see PubChem BioAssay.
